Experimental data published in PubChem BioAssay AID701 (PCMD, 2007).
The campaign covered roughly 33,000 compounds. About 70 (0.2%) were called active. No stated cut-off is given here; in the data, active means inhibition above about 30%; inactive means the rest. The list is a sample of the results.

Target: Coagulation factor XII (Homo sapiens) (UniProt P00748)
Assay: human FXIIa protease inhibitors, primary screen, biochemical, single well (AID 701);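 further: 0% = enzyme with vehicle only and 100% = no enzyme blank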
Conditions: purified human FXIIa, AMC substrate fluorescence, 2 h; at 10 µM; stronger effect = higher value

Sequence of Coagulation factor XII (Homo sapiens) (P00748 20-372 limits assumed): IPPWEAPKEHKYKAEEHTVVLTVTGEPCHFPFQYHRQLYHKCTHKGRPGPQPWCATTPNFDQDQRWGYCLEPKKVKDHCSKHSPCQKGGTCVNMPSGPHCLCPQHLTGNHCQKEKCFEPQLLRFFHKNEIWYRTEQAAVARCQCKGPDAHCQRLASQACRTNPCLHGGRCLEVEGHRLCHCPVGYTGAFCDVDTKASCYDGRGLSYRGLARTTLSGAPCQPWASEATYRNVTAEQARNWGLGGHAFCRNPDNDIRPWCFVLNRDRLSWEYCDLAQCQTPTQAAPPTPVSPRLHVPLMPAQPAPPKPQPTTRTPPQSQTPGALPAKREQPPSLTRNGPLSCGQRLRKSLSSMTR
Sequence of Coagulation factor XII (Homo sapiens) (P00748 373-615 limits assumed): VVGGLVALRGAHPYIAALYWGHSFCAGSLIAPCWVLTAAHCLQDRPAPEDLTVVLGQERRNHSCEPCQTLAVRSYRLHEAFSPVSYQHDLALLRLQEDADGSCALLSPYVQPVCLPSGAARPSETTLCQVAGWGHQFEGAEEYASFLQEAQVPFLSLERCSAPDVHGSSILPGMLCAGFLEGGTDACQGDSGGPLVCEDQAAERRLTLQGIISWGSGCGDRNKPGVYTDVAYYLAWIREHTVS

inhibition, inactive:
Cc1ccc(S(=O)(=O)/N=C(\CN2CCOCC2)N2CCOCC2)cc1 -13.1%
O=C(NCCCn1ccnc1)Nc1ccc(Cl)cc1Cl -12%
Cc1cccc(NC(=O)CSc2nnc(-c3ccco3)o2)c1 7.32%
CCOc1ccc(N(CC(=O)NC2CCCCCC2)S(=O)(=O)c2c(C)[nH]c(=O)[nH]c2=O)cc1 -0.15%
CCOc1ccc(NC(=O)c2ccccc2NS(C)(=O)=O)cc1 7.81%
COC(=O)CSc1nnc(-c2cccnc2)o1 4.99%
Cc1cccc(NC(=O)CSc2nc3c(c(=O)[nH]2)CCCC3)c1C 7.72%
CCc1ccc(CNC(=O)C2CC(=O)N(CCc3ccc(C)cc3)C2)cc1 (stereo unspecified) -0.05%
O=C(O)CCC(=O)N(Cc1cccs1)Cc1cccs1 -0.32%
Cn1c(SCC(=O)NC2CCCCC2)nnc1-c1cc2ccccc2o1 -0.46%
CC(=O)c1c(C)n(-c2ccc(N(C)C)cc2)c2ccc(OCC(N)=O)cc12 8.5%
OC(COc1cccc2ccccc12)CN1CCN(c2ccccn2)CC1 (stereo unspecified) 9.54%
CCCn1c(C(Cc2ccccc2)NC(=O)COC)nc2ccccc21 (stereo unspecified) 7.07%
Cn1cc(S(=O)(=O)N2CCN(c3ccc(F)cc3)CC2)c(=O)n(C)c1=O 3.88%
Cc1cc(NC(=O)CS(=O)(=O)c2cn(C)c3ccccc23)no1 3.14%
Cn1c(=O)[nH]c(=O)c2c1nc(N1CCN(CCO)CC1)n2CCSc1nc2ccccc2s1 0.63%
CC(C)CNC(=O)CC(c1ccccc1)c1c(O)ccc2ccccc12 (stereo unspecified) 1.86%
C#CCN(N(C)c1ncc(C(F)(F)F)cc1Cl)S(=O)(=O)c1ccc2ccccc2c1 3.08%
COC(=O)c1ccccc1NC(=O)Cc1ccccc1OC 1.04%
Cc1ccc(S(=O)(=O)N2CCC(C(=O)NCC3CCCO3)CC2)cc1 (stereo unspecified) 2.9%
O=C(CCCn1c(SCC(=O)c2ccccc2)nc2ccccc2c1=O)NCC1CCCO1 (stereo unspecified) 3.06%
Cc1ccc(NC(=O)CSCC(=O)N2CCOCC2)cc1 2.79%
Cc1ccc(C)c(N2C(=O)CS/C2=N\NC(=O)c2ccccc2Cl)c1 8.52%
O=C(CSCc1c(F)cccc1Cl)NCC1CCCO1 (stereo unspecified) 7.29%
COc1ccc(C)cc1NC(=O)CCS(=O)(=O)c1cccc2nonc12 -14.7%
CCCc1noc2c1/C(=N\O)CCC2 8.44%
Cc1ccc(/C=N/NC(=O)Cn2nc(C)c(Br)c2C)o1 5.02%
Cn1nnc(NC(=O)CSc2ncn[nH]2)n1 2.58%
Cc1ccc2cc(CCNC(=O)c3ccc4c(c3)OCO4)c(=O)[nH]c2c1 7.29%
CCOc1cc2[nH]c(=S)n(Cc3ccc(C(=O)NCCOC)cc3)c(=O)c2cc1OCC -2.63%
CCOC(=O)N1CCC(Nc2c(NCCCN3CCN(CC)CC3)c(=O)c2=O)CC1 -0.96%
COc1cc(OC)c(-n2c(C)cc(C=O)c2C)cc1Cl 3.21%
c1ccc(-n2nc3ccccc3n2)cc1 0.64%
CCOc1nc(NCCN2CCOCC2)nc(Nc2ccc(C)cc2)n1 2.85%
CCN(CC)CCn1c2ccc(Cl)cc2c2nc(C)sc21 5.85%
CCOC(=O)c1cnn(Cc2ccccc2Cl)c1N -0.31%
Cc1nc2c(-c3ccc(F)cc3)c(C)nn2c(C)c1CCC(=O)NCc1ccco1 2.8%
CCOC(=O)/C(C#N)=C\c1c(C)cc(C)c(COC(C)=O)c1C 14%
Cc1cc(NC(=O)CCC(=O)N(CC(=O)NCC2CCCO2)c2ccccc2C)no1 (stereo unspecified) 4.76%
CCC(C)NC(=O)CSC1=Nc2ccccc2C2=NC(CCC(=O)NCc3ccco3)C(=O)N12 (stereo unspecified) 5.92%
Cc1cc(S(=O)(=O)NC2CCCCC2)ccc1OCC(=O)NCc1cccnc1 -2.34%
O=P(c1ccc2c(c1)OCCO2)(N1CCOCC1)N1CCOCC1 -11.5%
COc1ccc(C2=NOC3(CC(=O)N(c4ccc(C)cc4)C3=O)C2)cc1 (stereo unspecified) 12.1%
CCOc1ccc(NC(=O)Nc2cc(C)on2)cc1 6.76%
O=C(NC1CCCCC1)C1CC(=O)N(CCc2ccccc2)C1 (stereo unspecified) 1.77%
O=C(NCc1ccccc1)[C@@H]1CSC2c3ccccc3C(=O)N21 (stereo partly specified) 0.72%
Cc1ccc(-n2c(=O)cc(N3CCN(Cc4ccccc4)CC3)[nH]c2=O)cc1 -11.3%
COCCn1c(SCc2nnc(-c3ccc(OC)c(OC)c3)o2)nc2sc3c(c2c1=O)CCC3 7.92%
Cc1csc(OCC(=O)Nc2ccc(C)c(C)c2)n1 7.64%
Cc1cccc(N2CCN(S(=O)(=O)c3ccc4[nH]c(=O)c(=O)[nH]c4c3)CC2C)c1 (stereo unspecified) 7.11%
CCCCCCOc1ccc(OC(=O)c2cccnc2)cc1 4.38%
CCc1ccccc1NC(=O)CN(C)S(=O)(=O)c1ccc2c(c1)c(=O)n(C)c(=O)n2C -0.9%
CCn1c(CC(=O)Nc2ccc(C)cc2)nnc1SCC(=O)Nc1nc(C)cs1 3%
CCCc1nnc(NC(=O)c2cccs2)s1 4.48%
Cn1c(=O)c2c(SCC(=O)N3CCOCC3)nc(C3CC3)nc2n(C)c1=O 5.78%
S=c1nccc(-c2cc(Cl)sc2Cl)[nH]1 3.01%
Cc1ccccc1CSCCNC(=O)c1ccc(Cl)c(S(=O)(=O)N2CCOCC2)c1 -1.19%
CC(C)(C)c1ccc(OC2=CS(=O)(=O)c3ccccc32)cc1 6.47%
CCOc1ccc(C(=O)NCCCN2CCCC2=O)cc1 6.23%
COC(=O)c1cc(NC(=O)C2C3C=CC(C3)C2C(=O)O)cc(C(=O)OC)c1 (stereo unspecified) -2.18%
N#CC1=C(N)N(c2ccccc2)C2=C(C(=O)CCC2)C1c1ccccc1 (stereo unspecified) 6.03%
